A short description of experiment [1]: NCI Yeast Anticancer Drug Screen. Data for the rad50 strain (AID 155).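 Note: 0% = growth of vehicle-only cultures of the same strain.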 Conditions: S. cerevisiae rad50 strain growth inhibition; at 50.0 µM; hits give high values. The method, boiled down: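 Inhibition values express reduced yeast growth in compound-treated cultures relative to vehicle-treated controls.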
Experiment [2] can be described thus: NCI Yeast Anticancer Drug Screen. Data for the mec2-1 strain (AID 157). As to conditions: S. cerevisiae mec2-1 strain, at 50.0 µM, hits give high values. Summed up:
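Yeast mec2-1 mutant treated with compound. Readout: growth inhibition vs vehicle controls.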

The nature of experiment [3]: NCI Yeast Anticancer Drug Screen. Data for the sgs1 mgt1 strain (AID 161).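 Note: 0% = growth of cultures given vehicle only.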 Conditions: S. cerevisiae sgs1 mgt1 strain, at 50.0 µM, hits give high values. The method, boiled down: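 Genetically altered yeast, compound exposure, growth inhibition relative to vehicle.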
A short description of experiment [4]: NCI Yeast Anticancer Drug Screen. Data for the cln2 rad14 strain (AID 165).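 Note: 0% = growth equal to vehicle treated cultures.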 As to conditions: S. cerevisiae cln2 rad14 strain, at 50.0 µM, hits give high values. The method, boiled down: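 cln2 rad14 yeast strain; compound exposure; growth inhibition read vs vehicle controls.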
Experiment [5] in a line: NCI Yeast Anticancer Drug Screen. Data for the bub3 strain (AID 167). Conditions: S. cerevisiae bub3 mutant strain, at 50.0 µM, hits give high values. Summed up: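 Steps: expose the mutant yeast strain to compound; grow alongside vehicle-treated cultures; measure growth; express inhibition against the vehicle cultures.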
A short description of experiment [6]: NCI Yeast Anticancer Drug Screen. Data for the mlh1 rad18 strain (AID 175). Conditions: S. cerevisiae mlh1 rad18 strain growth inhibition; at 50.0 µM; hits give high values. Summed up:
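Yeast w/ defined DNA-repair lesions; compound exposure; growth vs vehicle controls → % inhibition.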

About 79,000 compounds went through this panel and 15% of them were active in at least one assay; those are over-represented in the sample as a whole. A number with no mark means an inactive call. Activity calls are given as the source filed them. Cut-off read from the data, not from the text of the source: active = growth inhibition above about 70%; inactive = the rest.

With `CC(C)=CCc1c(O)ccc(C(=O)C2C(c3c(O)cc(-c4cc5ccc(O)cc5o4)cc3O)C=C(C)CC2c2ccc(O)cc2O)c1O` (stereo not given), the growth inhibition is 87% (active) in experiment [1]; 90.7% (active) in experiment [2]; 90% (active) in experiment [3]; 89.4% (active) in experiment [4]; 88.2% (active) in experiment [5]; 87.9% (active) in experiment [6].

`CN=C(NC)c1ccc(Cl)c(Cl)c1`: the growth inhibition in experiment [1] is 8.1%; in experiment [2] it was -5.4%; in experiment [3] it was -0.9%; in experiment [4], -31.2%; in experiment [5] it was 10.9%; in experiment [6], 11.8%.

For `C=C/C=N/Nc1ccc([N+](=O)[O-])cc1[N+](=O)[O-]`, the growth inhibition is 2.5% in experiment [1]; 5.4% in experiment [2]; 2.2% in experiment [3]; 5.9% in experiment [4]; 2.4% in experiment [5]; -1.35% in experiment [6].

As for `O=C1CCCC(CCc2ccccc2)O1` (stereo not given), the growth inhibition in experiment [1] was 5.45%; in experiment [2], -4.05%; in experiment [3], 1.3%; in experiment [4], -8%; in experiment [5], -37.1%; in experiment [6], -7.9%.

As for `CC1(C)OCC(C(OC(=O)c2ccc([N+](=O)[O-])cc2)C(OC(=O)c2ccc([N+](=O)[O-])cc2)C2COC(C)(C)O2)O1` (stereo not given), the growth inhibition in experiment [1] is 24.6%; in experiment [2], 4.25%; in experiment [3], -5.3%; in experiment [4], 41.2%; in experiment [5] it was 2.9%; in experiment [6], 20.4%.

Turning to `NS(=O)(=O)c1ccccc1`, the growth inhibition is 25.2% in experiment [1]; 18.9% in experiment [2]; 7.95% in experiment [3]; -28.4% in experiment [4]; 12.4% in experiment [5]; 15.4% in experiment [6].

Regarding `Cc1ccc(-c2cn3c(nc4ccccc43)c(-c3ccccc3)n2)cc1`, the growth inhibition in experiment [1] was -25.6%; in experiment [2] it was -26.9%; in experiment [3], -41.6%; in experiment [4] it was -53.4%; in experiment [5] it was -26.1%; in experiment [6], -45%.

Regarding `Cc1nc2cc([N+](=O)[O-])ccc2c(NCCCN(C)C)c1C`, the growth inhibition in experiment [1] is 6.6%; in experiment [2], 8.35%; in experiment [3], 7.25%; in experiment [4], -1.45%; in experiment [5] it was -3.5%; in experiment [6], -39.6%.

For the compound `COc1ccc(Nc2nc(N)nc3c2ncn3C2OC(CO)C(O)C2O)cc1` (stereo not given), the growth inhibition in experiment [1] was -9.6%; in experiment [2], -17.9%; in experiment [3], -13.2%; in experiment [4], -7%; in experiment [5], 2.05%; in experiment [6], -11.5%.

With `CS1(C)=NC(=O)C2=C(N=1)c1ccccc1S2(=O)=O`, the growth inhibition is -10.9% in experiment [1]; -6% in experiment [2]; -19% in experiment [3]; -19.6% in experiment [4]; 1.85% in experiment [5]; -7.85% in experiment [6].

Take `CC(=O)Nc1c(C)ccc([N+](=O)[O-])c1C`: the growth inhibition in experiment [1] is -3.2%; in experiment [2], -2.2%; in experiment [3], -9.7%; in experiment [4], 5.95%; in experiment [5], 2.7%; in experiment [6], 13.5%.

As to `O=C1c2ccccc2C(=O)N1c1cccc([N+](=O)[O-])c1`, the growth inhibition in experiment [1] was 0.5%; in experiment [2] it was 15.9%; in experiment [3], 16.4%; in experiment [4] it was -44.6%; in experiment [5] it was 26.4%; in experiment [6] it was 7.05%.

Consider `CCOC(=O)C1=C(O)c2ccccc2S(=O)(=O)N1C` (tested in a mixture with another compound), for which the growth inhibition in experiment [1] was 4.05%; in experiment [2], 20.3%; in experiment [3] it was 14%; in experiment [4], -18.9%; in experiment [5], -25.6%; in experiment [6], 0%.

Take `C[CH2][Ge]([CH2]C)[CH2]C.C[CH2][Ge]([CH2]C)[CH2]C`: the growth inhibition is 6.5% in experiment [1]; 0.35% in experiment [2]; -2.45% in experiment [3]; -25.4% in experiment [4]; 0.9% in experiment [5]; -3% in experiment [6].

For the compound `CC(=O)c1sc2c(c1OC(=O)c1cccs1)c(=O)n(-c1ccccc1)c(=S)n2-c1ccccc1`, the growth inhibition in experiment [1] is 22.2%; in experiment [2], -4.25%; in experiment [3], 10.3%; in experiment [4], -15.1%; in experiment [5], 23.4%; in experiment [6], 3.9%.

As to `O=C(NCCCCCCNC(=O)C1CCCN1C(=O)OCc1ccccc1)C1CCCN1C(=O)OCc1ccccc1` (stereo not given), the growth inhibition in experiment [1] is 0.6%; in experiment [2] it was -24.2%; in experiment [3], -8.15%; in experiment [4] it was -1.9%; in experiment [5] it was -5.7%; in experiment [6], 6.4%.

For the compound `S=c1c2ccccc2sn1-c1ccccc1`, the growth inhibition in experiment [1] is 26.2%; in experiment [2] it was 21.6%; in experiment [3], 14.9%; in experiment [4], -0.85%; in experiment [5], -12.9%; in experiment [6] it was 51.5%.

For `COc1cc(C(=O)NC(=S)NC2CCCCCCCCCCC2)cc(OC)c1OC`, the growth inhibition in experiment [1] is 8.1%; in experiment [2], -15.3%; in experiment [3], 7.25%; in experiment [4] it was 1.65%; in experiment [5] it was 6.05%; in experiment [6] it was 4.6%.

For the compound `O=C(/C=C/c1cccs1)c1ccc([N+](=O)[O-])cc1`, the growth inhibition in experiment [1] is -59%; in experiment [2], -58.7%; in experiment [3] it was -27.6%; in experiment [4], -6.3%; in experiment [5], -23.1%; in experiment [6], -21.6%.

With `O=Cc1cc2ccccc2c2ccccc12`, the growth inhibition was -23.2% in experiment [1]; -24% in experiment [2]; 5.45% in experiment [3]; -16.8% in experiment [4]; 0.2% in experiment [5]; -4.9% in experiment [6].

For the origin of these results see PubChem BioAssay (NCI).
